Measurements from PubChem BioAssay (EPA / NIEHS).
Values joined by “and” are separate entries in the source; they are usually repeats but may differ in a detail not shown here. Identical values can stand only once. Some compounds were tested as several samples or in several runs, with calls that do not always agree. Active and inactive are the calls of the source. The calls were made as follows: active = hit-call score of the fitted dose curve at least 0.9, where 1 is the maximum; inactive = score below 0.9.

What was measured:
[1] = read-out: Interleukin-6 (IL6), IL6 (gene 3569); experiment: BSK_CASM3C_IL6: BioMAP Diversity Plus: CASM3C Assay for Interleukin-6 (IL6) Biomarker Activity for (AID 2283040); details: primary human coronary artery smooth muscle cells; actives raise or lower the signal
[2] = read-out: Tissue plasminogen activator (tPA), PLAT (gene 5327); experiment: BSK_BE3C_tPA: BioMAP Diversity Plus: BE3C Assay for Tissue plasminogen activator (tPA) Biomarker Activity (AID 2283041); details: primary human bronchial epithelial cells; actives raise or lower the signal
Summary of the method: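 Human primary bronchial epithelial cells were dosed with chemical and tPA biomarker levels measured by ELISA 24 hours later. Activity was fitted bidirectionally against DMSO as negative control and baseline.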

[3] = read-out: Interleukin-8 (IL8), CXCL8 (gene 3576); experiment: BSK_CASM3C_IL8: BioMAP Diversity Plus: CASM3C Assay for Interleukin-8 (IL8) Biomarker Activity (AID 2283042); details: primary human coronary artery smooth muscle cells; actives raise or lower the signal;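 also: IL-8 protein level quantified by ELISA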
[4] = read-out: Human Leukocyte Antigen - DR isotype (HLADR), HLA-DRA (gene 3122); experiment: BSK_CASM3C_HLADR: BioMAP Diversity Plus: CASM3C Assay for Human Leukocyte Antigen - DR isotype (HLADR) Biomarker Activity (AID 2283043); details: primary human coronary artery smooth muscle cells; actives raise or lower the signal;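 also: cell-surface HLA-DR protein level quantified by ELISA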
[5] = read-out: Macrophage colony-stimulating factor (MCSF), CSF1 (gene 1435); experiment: BSK_CASM3C_MCSF: BioMAP Diversity Plus: CASM3C Assay for Macrophage colony-stimulating factor (MCSF) Biomarker Activity (AID 2283044); details: primary human coronary artery smooth muscle cells; actives raise or lower the signal;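 also: M-CSF protein amount quantified by ELISA after 24 h exposure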
[6] = read-out: Low-density lipoprotein receptor (LDLR), LDLR (gene 3949); experiment: BSK_CASM3C_LDLR: BioMAP Diversity Plus: CASM3C Assay for Low-density lipoprotein receptor (LDLR) Biomarker Activity (AID 2283045); details: primary human coronary artery smooth muscle cells; actives raise or lower the signal;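 also: LDLR protein level on the cell surface quantified by ELISA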
[7] = read-out: Monocyte Chemoattractant Protein-1 (MCP1), CCL2 (gene 6347); experiment: BSK_CASM3C_MCP1: BioMAP Diversity Plus: CASM3C Assay for Monocyte Chemoattractant Protein-1 (MCP1) Biomarker Activity (AID 2283046); details: primary human coronary artery smooth muscle cells; actives raise or lower the signal;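 also: MCP-1 level quantified by ELISA 24 h after dosing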
[8] = BSK_CASM3C_Proliferation: Cell Proliferation Assessment in the BioMAP Diversity Plus: CASM3C Assay (AID 2283047); details: primary human coronary artery smooth muscle cells;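 also: sulforhodamine B total protein stain as relative cell number at 560 nm; sub-confluent cells exposed 48 h before staining; fitted both ways against DMSO so gain or loss of cell number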
[9] = read-out: Monokine induced gamma interferon (MIG), CXCL9 (gene 4283); experiment: BSK_CASM3C_MIG: BioMAP Diversity Plus: CASM3C Assay for Monokine induced gamma interferon (MIG) Biomarker Activity (AID 2283048); details: primary human coronary artery smooth muscle cells; actives raise or lower the signal;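 also: MIG protein level measured by ELISA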
[10] = read-out: serum amyloid A (SAA), SAA1 (gene 6288); experiment: BSK_CASM3C_SAA: BioMAP Diversity Plus: CASM3C Assay for serum amyloid A (SAA) Biomarker Activity (AID 2283049); details: primary human coronary artery smooth muscle cells; actives raise or lower the signal;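 also: SAA protein level quantified by ELISA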
[11] = BSK_CASM3C_SRB: Viability Assessment in the BioMAP Diversity Plus: CASM3C Assay (AID 2283050); details: primary human coronary artery smooth muscle cells;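 also: total protein by SRB staining as cytotoxicity measure in parallel cultures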
[12] = read-out: Thrombomodulin, THBD (gene 7056); experiment: BSK_CASM3C_Thrombomodulin: BioMAP Diversity Plus: CASM3C Assay for Thrombomodulin Biomarker Activity (AID 2283051); details: primary human coronary artery smooth muscle cells; actives raise or lower the signal;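 also: thrombomodulin protein level measured by ELISA 24 h after dosing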
[13] = read-out: Tissue Factor, F3 (gene 2152); experiment: BSK_CASM3C_TissueFactor: BioMAP Diversity Plus: CASM3C Assay for Tissue Factor Biomarker Activity (AID 2283052); details: primary human coronary artery smooth muscle cells; actives raise or lower the signal;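 also: cell surface tissue factor protein level read by ELISA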
[14] = read-out: Interferon-gamma inducible Protein 10 (IP10), CXCL10 (gene 3627); experiment: BSK_hDFCGF_IP10: BioMAP Diversity Plus: hDFCGF Assay for Interferon-gamma inducible Protein 10 (IP10) Biomarker Activity (AID 2283053); details: primary human foreskin fibroblasts; actives raise or lower the signal
Summary of the method: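 Human foreskin fibroblast primary cells (hDFCGF system) were dosed with chemical and assayed at 24 h; IP-10 measured by ELISA. Activity fitted bidirectionally relative to DMSO negative control as baseline.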

[15] = read-out: Urokinase-type plasminogen activator receptor (uPAR), PLAUR (gene 5329); experiment: BSK_CASM3C_uPAR: BioMAP Diversity Plus: CASM3C Assay for Urokinase-type plasminogen activator receptor (uPAR) Biomarker Activity (AID 2283054); details: primary human coronary artery smooth muscle cells; actives raise or lower the signal;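 also: cell-surface uPAR protein level quantified by ELISA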
[16] = read-out: Vascular cell adhesion molecule 1 (VCAM1), VCAM1 (gene 7412); experiment: BSK_CASM3C_VCAM1: BioMAP Diversity Plus: CASM3C Assay for Vascular cell adhesion molecule 1 (VCAM1) Biomarker Activity (AID 2283055); details: primary human coronary artery smooth muscle cells; actives raise or lower the signal;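 also: VCAM-1 protein level quantified by ELISA on the cells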
[17] = read-out: Collagen III, COL3A1 (gene 1281); experiment: BSK_hDFCGF_CollagenIII: BioMAP Diversity Plus: hDFCGF Assay for Collagen III Biomarker Activity (AID 2283056); details: primary human foreskin fibroblasts; actives raise or lower the signal
Summary of the method: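 ELISA read-out of collagen III from human skin fibroblast cultures sampled 24 h post-dosing. Values were derived by bidirectional fitting relative to the DMSO vehicle control.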

[18] = read-out: Epidermal growth factor receptor (EGFR), EGFR (gene 1956); experiment: BSK_hDFCGF_EGFR: BioMAP Diversity Plus: hDFCGF Assay for Epidermal growth factor receptor (EGFR) Biomarker Activity (AID 2283057); details: primary human foreskin fibroblasts; actives raise or lower the signal
Summary of the method: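 Primary human foreskin fibroblasts were exposed to compound for 24 h, after which cell-surface EGFR was quantified by ELISA. Activity was fitted bidirectionally against the DMSO negative control as baseline.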

[19] = read-out: Interleukin-8 (IL8), CXCL8 (gene 3576); experiment: BSK_hDFCGF_IL8: BioMAP Diversity Plus: hDFCGF Assay for Interleukin-8 (IL8) Biomarker Activity (AID 2283058); details: primary human foreskin fibroblasts; actives raise or lower the signal
Summary of the method: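 Cells used are human skin primary fibroblasts. Chemical is added, cultures run 24 h, then IL-8 is quantified by ELISA, and gain or loss versus DMSO control is fitted in both directions.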

[20] = BSK_hDFCGF_Proliferation: Cell Proliferation Assessment in the BioMAP Diversity Plus: hDFCGF Assay (AID 2283059); details: primary human foreskin fibroblasts;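 also: curves fitted for both rise and fall of signal versus DMSO baseline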
Summary of the method: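 This proliferation readout used SRB total-protein staining of human foreskin fibroblasts […], normalized to DMSO with bidirectional curve fitting.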

Measured: AC50

O=C(O)C(F)(F)C(F)(F)C(F)(F)C(F)(F)C(F)(F)C(F)(F)C(F)F
active: [14] 8.52 µM | [17] 30 µM | [18] 30 µM and 1.81 µM
inactive: [1] | [2] | [3] | [4] | [5] | [6] | [7] | [8] | [9] | [10] | [11] | [12] | [13] | [14] | [15] | [16] | [17] | [18] | [19] | [20]

C=CC(=O)OCCC(F)(F)C(F)(F)C(F)(F)C(F)(F)F
active: [8] 15 µM | [9] 41.1 µM and 30 µM | [14] 30 µM and 21.3 µM | [16] 30 µM | [17] 21.9 µM | [20] 7.58 µM
inactive: [1] | [2] | [3] | [4] | [5] | [6] | [7] | [8] | [10] | [11] | [12] | [13] | [15] | [17] | [18] | [19] | [20]

CCOC(C=C(C)CCC=C(C)C)OCC
inactive: [2] | [3] | [10] | [12] | [18] | [19]
active: [1] 20 µM | [4] 20 µM | [5] 20 µM | [6] 10.3 µM | [7] 28.9 µM | [8] 33.7 µM | [9] 34.4 µM | [11] 32.1 µM | [13] 28.6 µM | [14] 29.8 µM | [15] 31.4 µM | [16] 25.7 µM | [17] 29 µM | [20] 32.2 µM

O=S(=O)(O)CCC(F)(F)C(F)(F)C(F)(F)C(F)(F)F
active: [17] 2.04 µM
inactive: [1] | [2] | [3] | [4] | [5] | [6] | [7] | [8] | [9] | [10] | [11] | [12] | [13] | [14] | [15] | [16] | [17] | [18] | [19] | [20]

FC(F)(F)C(F)(F)C(F)(F)C(F)(F)C(F)(F)C(F)(F)C(F)(F)CCI
active: [14] 2.45 µM | [17] 2.26 µM | [20] 1.78 µM and 1.25 µM
inactive: [1] | [2] | [3] | [4] | [5] | [6] | [7] | [8] | [9] | [10] | [11] | [12] | [13] | [14] | [15] | [16] | [17] | [18] | [19]

C=CC(=O)OCC(F)(F)C(F)(F)C(F)(F)C(F)(F)C(F)(F)C(F)(F)C(F)(F)C(F)F
inactive: [1] | [2] | [3] | [4] | [5] | [6] | [7] | [8] | [9] | [10] | [11] | [12] | [13] | [14] | [15] | [16] | [17] | [18] | [19]
active: [14] 28.8 µM | [16] 11 µM | [20] 18.4 µM and 11.6 µM

CCOC(=O)CC(=O)C(F)(F)C(F)(F)F
inactive: all assays above

C[Si](Cl)(Cl)CCC(F)(F)C(F)(F)C(F)(F)C(F)(F)C(F)(F)C(F)(F)F
inactive: [1] | [2] | [3] | [4] | [5] | [6] | [7] | [8] | [9] | [10] | [11] | [12] | [13] | [14] | [15] | [16] | [17] | [18] | [19]
active: [14] 2.48 µM | [17] 0.332 µM | [20] 115 nM and 2.85 µM

FC(F)(F)C(F)(F)C(F)(F)C(F)(F)C(F)(F)C(F)(F)CC[Si](Cl)(Cl)Cl
inactive: all assays above

NC(=O)C(F)(F)C(F)(F)C(F)(F)C(F)(F)C(N)=O
inactive: all assays above

Cc1cc(O)c(C(C)(C)C)cc1C(C)(C)C
active: [1] 5.61 µM | [2] 5.21 µM | [3] 8.77 µM | [4] 3.5 µM | [5] 4.59 µM | [6] 5.37 µM | [7] 5.83 µM | [8] 3.85 µM | [9] 12.5 µM | [10] 4.22 µM | [11] 4.99 µM | [12] 12 µM | [13] 3.61 µM | [14] 6.51 µM | [15] 8.38 µM | [16] 4.81 µM | [17] 1.92 µM | [20] 1.78 µM
inactive: [18] | [19]

O=C(O)C(F)(F)OC(F)(F)C(F)(F)OC(F)(F)C(F)(F)OC(F)(F)F
inactive: all assays above

O=C=Nc1cccc2c(N=C=O)cccc12
inactive: all assays above

NS(=O)(=O)C(F)(F)C(F)(F)C(F)(F)C(F)(F)C(F)(F)C(F)(F)F
active: [2] 49 µM and 47.5 µM | [14] 37.3 µM and 28.8 µM | [20] 50.8 µM and 50.6 µM
inactive: all other assays above

Cc1ccc(O)c(-n2nc3ccccc3n2)c1
inactive: all assays above

O=C(O)CCC(F)(F)C(F)(F)C(F)(F)C(F)(F)C(F)(F)C(F)(F)C(F)(F)F
inactive: all assays above

NC(=O)C(F)(F)C(F)(F)C(F)(F)F
inactive: all assays above

O=C(Cl)C(F)(F)C(F)(F)C(F)(F)C(F)(F)C(F)(F)C(F)(F)C(F)(F)F
inactive: all assays above

C[C@]12CC[C@H]3C(=CCc4cc(O)ccc43)[C@@H]1CCC2=O
active: [6] 14.3 µM
inactive: all other assays above

O=C(O)C(F)(F)C(F)(F)C(F)(F)C(=O)O
inactive: all assays above

Nc1cc([N+](=O)[O-])cc(Cl)c1O
inactive: all assays above
